# The panel holds about 83,000 compounds, 20% with a hit somewhere; the sample as a whole holds those more often.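 The test compound was applied at a single concentration to cells in 96-well plates for 48 hours, and percent growth was recorded.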 Values without a mark were called inactive. Activity calls are given as the source filed them. Rule for the calls: active = growth percent below 10; inactive = the rest.
# System: MALME-3M melanoma
# Assay: NCI-60 one-dose screen, 48 h (100 = growth as untreated, 0 = no growth, -100 = all killed)
# Conditions: 10 µM unless noted
row,Compound,growth
1,CC1=C(C)C(=O)C(Nc2ccc(C)cc2)=C(Br)C1=O,112%
2,Cc1ccc(N2CCN(C3=C(Cl)C(=O)c4ncccc4C3=O)CC2)cc1,52.8%
3,COc1ccc2[nH]cc(-c3nc(N)nnc3-c3cn(C)c4ccc(Br)cc34)c2c1,42.2%
4,O=C(/C=C/c1ccccc1Cl)Nc1ncc(Cc2cc(Cl)ccc2Cl)s1,39.7%
5,CN(C)S(=O)(=O)c1ccc(-c2nc(C(Cl)Cl)nc3cc(-c4ccc(F)cc4)nn23)cc1,-11.5% (active)
6,Fc1ccc(-c2cn3c(-c4c[nH]c5ccc(Br)cc45)csc3n2)cc1,51.4%
7,C#Cc1nc(/C=C/CCCCCCC(=O)NO)cs1,22%
8,C#C[C@]1(O)CC[C@H]2[C@@H]3CC=C4c5sc(Nc6ncccc6C)nc5CC[C@]4(C)[C@H]3CC[C@@]21C,-19% (active)
9,CC(C)=CCC[C@](C)(O)[C@H]1CC[C@]2(C)[C@@H]1CC[C@@H]1[C@@]3(C)CC[C@H](N)C(C)(C)[C@@H]3CC[C@]12C,107%
10,Cc1cc2nc3c4cc(C#N)ccc4n(CCN(C)C)c3nc2cc1C,-68% (active)
11,N#Cc1c(-c2cccs2)cc(-c2cnccn2)nc1SCC(=O)N/N=C/c1ccncc1,120%
12,CCOC(=O)c1cccc(NC2=C(Cl)C(=O)C(C)=C(C)C2=O)c1,104%
13,c1ccc(-c2cn3c(-c4c[nH]c5ccccc45)csc3n2)cc1,69.6%
14,Cc1cc(Br)ccc1-n1cc(C#N)c(N)c1C(=O)c1ccc(Br)cc1,106%
15,Cn1cc(-c2cc3ncnc(Nc4ccc(NC(=O)Nc5cc(C(C)(C)C)on5)cc4)c3s2)cn1,17.3%
16,Nc1cc(C(=O)N/N=C\c2ccc(OC(F)F)c(OC3CCCC3)c2)nn1CC(O)c1ccccc1 (stereo not given),112%
17,COc1ccc(C2CC(c3cccc(OCCCCOc4cccc(C5=NOC(c6ccc(OC)cc6)C5)c4)c3)=NO2)cc1 (stereo not given),110%
18,O=C(COc1ccc(/C=C2\C(=O)Nc3ccc(Cl)cc32)cc1)Nc1ccc(Cl)cc1,81.2%
19,Cn1cc(-c2nnc(N)nc2-c2c[nH]c3ccc(F)cc23)c2cc(Br)ccc21,41.7%
20,C[C@H](Nc1ncnc2ccc(-c3cnc(Cl)c(NS(C)(=O)=O)c3)cc12)c1ccccc1,-43.1% (active)

row,Compound,growth
1,O=C(CSc1nc2ccccc2c(=O)n1CCc1ccccc1)Nc1ccc(S(=O)(=O)Nc2ccc(Cl)nn2)cc1,96.5%
2,NS(=O)(=O)c1ccc(Nc2nc(N/N=C/C=C/c3ccccc3)nc(Nc3ccccc3)n2)cc1,50.7%
3,O=C1[C@H]2Cc3c([nH]c4ccccc34)[C@H](c3ccc(Br)cc3)N2C(=O)CN1C1CCN(CC2CCCCC2)CC1,72.5%
4,CCc1cc2c(cc1Cl)nc1c(=O)[nH]c(=O)nc-1n2CCOCC(C)(C)C,-9.68% (active)
5,COc1ccc(-c2nc(C#N)c(N3CCC(S(=O)(=O)N4CCOCC4)CC3)o2)cc1,107%
6,COC(=O)c1ccc(NC2=C(Cl)C(=O)c3nc(C)ccc3C2=O)cc1,74.7%
7,Cc1ccccc1N1CCN(C2=C(Cl)C(=O)c3ncccc3C2=O)CC1,-14.5% (active)
8,CC[C@]12C=CCN3CC[C@@]4(c5ccc(OC)cc5N(C)[C@H]4[C@@](O)(C(=O)OC)[C@@H]1OC(=O)CCN1CCc4ccccc4C1)[C@@H]32,89.2%
9,Cc1nc(N)sc1-c1csc(Nc2ccc(C(F)(F)F)cc2)n1,10.1%
10,Cn1cc(-c2nnc(N)nc2-c2c[nH]c3ccc(Br)cc23)c2cc(Br)ccc21,108%
11,C#C[C@]1(O)CC[C@H]2[C@@H]3CC=C4c5sc(N(C)c6ccccc6)nc5CC[C@]4(C)[C@H]3CC[C@@]21C,110%
12,NS(=O)(=O)c1ccc(Nc2nc(Nc3ccccc3)nc(N3N=C(c4ccc(Cl)cc4)CC3c3ccc(Cl)cc3)n2)cc1 (stereo not given),42.5%
13,O=C(CCCCCCN1CC(=O)N2[C@@H](c3ccc(Cl)s3)c3[nH]c4ccccc4c3C[C@H]2C1=O)NO,21.9%
14,CCCCc1nc2c(N)nc3ccccc3c2n1Cc1cccc(CN)c1,22.6%
15,N#C/C(=C\c1ccc(-c2ccc(Cl)c(Cl)c2)o1)C(=O)Nc1ncc(Cc2ccc(Cl)cc2)s1,17.2%
16,O=C(Nc1ccc(Cl)c(C(F)(F)F)c1)Nc1ccc2oc(=O)ccc2c1,42.6%
17,COc1ccc2[nH]cc(/C=N/Nc3ccnc4cc(Cl)ccc34)c2c1,-97.7% (active)
18,O=C1Nc2ccccc2/C1=C/c1ccc(OCC(=O)c2ccccc2)cc1,98.4%
19,NS(=O)(=O)c1nnc(/N=C/c2c(O)[nH]c3ccccc23)s1,109%
20,COc1cc(/C=C2/C(=O)Nc3ccc(Cl)cc32)ccc1OCc1ccc(Cl)cc1,82.3%

# — PubChem BioAssay (NCI)
